Results as given in PubChem BioAssay AID1508600 (Functional Genomics Laboratory (NCATS/FGL), 2020).
Hit rate of the full screen: of about 53,000 sequences, about 3,700 (7%) were called active.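 Rule for the calls: active = gene knockdowns whose robust z-score for IL-1 alpha signal is at least 2 or at most -2, so actives lie on both sides; inactive = the rest.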 The sample as a whole holds a higher share of actives than the screen did.

Assay: Components of the Cytosolic LPS Sensing Pathway: Gene Identification via Genome-wide siRNA Screen;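 note: robust z of the log signal after scaling to non-targeting control siRNA wells of the plate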
Conditions: RAW264.7 macrophages, IL-1a HTRF, actives lie on both sides, screened at 100 nM (by protocol), cells primed 5 h with Pam3CSK4 first
Outline: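 Three distinct siRNAs per gene were tested singly at 100 nM in RAW264.7 macrophages. Following Pam3CSK4 priming and 24 hour LipidA transfection, IL-1a secretion was read by HTRF.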

| Sequence | z-score |
| --- | --- |
| GGGAAACAAACAGAAGAACTT against Cfap65 | -1.2 (inactive) |
| GCAGAUUGCUCAGAUUACCTT against Brip1 | 0.407 (inactive) |
| GGAAUGAAAAACCUACAUGTT against Cxcl13 | 0.453 (inactive) |
| GGUUUGUUGUUGUUUUUGGTT against Vezt | 0.44 (inactive) |
| GGAAAGUUGGACCUUCUGATT against Adamts6 | 2.35 (active) |
| GCGAGUCUCACAUCAGUGATT against Tshz3 | 2.68 (active) |
| GGAGAGAGAGAAGAAGGAUTT against Zmat2 | -1.47 (inactive) |
| GGUCUCAUUUCAAAUGGUUTT against Lonrf3 | 0.63 (inactive) |
| GGGCCUUACGUCAUUCUCUTT against Dnajb7 | -0.319 (inactive) |
| GCAAUGCAUGAAGACUCGUTT against Ecsit | 0.835 (inactive) |
| CCUUCUAAUUAUCACCAAATT against Arhgap18 | -0.102 (inactive) |
| GGGUUAGCAACUUCAAAUATT against Zmynd19 | 0.996 (inactive) |
| GGAUUGAAGUCCCUUUACUTT against Zdhhc16 | 2.27 (active) |
| GGAAACUUUCUAAAUGCUGTT against Pja1 | -0.0964 (inactive) |
| GGAAAUAAAGUCCAUAGAATT against B3gnt3 | 0.00261 (inactive) |
| GGAUGAAGAGAAAGUUCUATT against Mak | 2.49 (active) |
| GGAAGAGGAAGAAAAAAAGTT against Iqcf4 | -0.411 (inactive) |
| GCAUCGAUCUUGAGUUAGATT against Hebp1 | 0.579 (inactive) |
| CCAUCUCAUUCCUUACCAGTT against Gm4736 | -1.79 (inactive) |
| GGUAACUGGGAAUUGUGUUTT against Vti1a | 0.812 (inactive) |
| GCACGGCCCUACUUUAUAGTT against Trim33 | -1.43 (inactive) |
| GGUCCUCGGUUACAGAAACTT against Cnr2 | -0.263 (inactive) |

| Sequence | z-score |
| --- | --- |
| GGGAAUGAAAUGUUCUUCGTT against Ttl | -0.121 (inactive) |
| CCUAUCAUAACGGUGAUAATT against Ddb1 | -0.423 (inactive) |
| GGUCCCAGUCUAUGAAAACTT against Pym1 | 1.81 (inactive) |
| GGACUUUGAUCAGCUGUCUTT against Tmem17 | -2.12 (active) |
| GCAACACCUUAUGUUUCAUTT against Cab39 | 1.68 (inactive) |
| GCCUGGUUAAGGCAUGAUATT against Gm4884 | 2.63 (active) |
| GCUUCAUAUAGACAAAGCCTT against Epo | -0.625 (inactive) |
| GCCAUCGAUGUACUGAGCUTT against Psme2 | 0.525 (inactive) |
| GGAACAGAUAACAUUAUGGTT against Cpeb3 | 2.79 (active) |
| GGCUGUGAAAAAACUAGAATT against Serpina1e | -0.359 (inactive) |
| GGCAACUGUGUUCUCACGATT against Ddx58 | -1.22 (inactive) |
| CGUAUGGAGUCCAUUACUATT against Frmd4b | 0.341 (inactive) |
| GGUGUGUAAUGUGCGUGAGTT against Ephb3 | 1.11 (inactive) |
| GGUUAUUUCUGAAAUGUGCTT against Fbxl4 | -1.3 (inactive) |
| GCACAACGACCUUUCCAGGTT against Chst12 | -0.561 (inactive) |
| CCAGUACAAAGCCACAAUATT against Rab7 | 5.54 (active) |
| GGUGGCAUUAAGGAAAUCATT against Olfr147 | -0.0185 (inactive) |
| GGAAAGCUCAAUUGGUUCGTT against Nup85 | -2.27 (active) |
| GCAAAGAAGUGUAUGUGUUTT against Olfr273 | 0.0336 (inactive) |
| GGCAAAGAUGAUGGAAAAATT against Srp68 | 0.307 (inactive) |
| GGCUACGCCCACAAAAGCUTT against H1f6 | -2.26 (active) |
| GCUGUUGUAACCAUAACAGTT against Ntsr1 | 0.439 (inactive) |

| Sequence | z-score |
| --- | --- |
| GGCUCAGAUUUUGUGAUUCTT against Olfr894 | -1.44 (inactive) |
| GGUGCUACAAGUGUACUGATT against Zswim2 | -2.14 (active) |
| GCUAAGACAGAACUCUUCUTT against Nap1l5 | 3.14 (active) |
| GGAGAACCAGAUCCUGAUCTT against Mypop | 0.511 (inactive) |
| GGCAAAAUAUUGCACAGCGTT against Tsga10 | -0.474 (inactive) |
| CCUUACACUAAGAAAAAGGTT against Rad50 | -0.0689 (inactive) |
| CCGCGUGUAUAAGUUGGUGTT against Mrpl9 | 1.23 (inactive) |
| CCAUACAAGUAUCCGAACUTT against 1700102P08Rik | 1.03 (inactive) |
| GGCUCUCUUCGGGAAUACUTT against Tmem234 | 1.22 (inactive) |
| GGAAGUAGGACUAGCCAUCTT against Akr1c6 | 3.37 (active) |
| GGAGAAGACUUGUAACAAATT against Hacd4 | 5.28 (active) |
| GCACAUACAGCUUAACAAATT against Nktr | 1.27 (inactive) |
| GGUCAGAAGAGAUCAAAAGTT against Ttc23 | -0.0386 (inactive) |
| GCUACUAUUGUGUUCUGAATT against Drd1 | 2.24 (active) |
| GCUGCAUCGAAAAACUCAGTT against Mycbp2 | -0.564 (inactive) |
| GCAACUGUUCUACGUCUGATT against Tmprss2 | 1.63 (inactive) |
| GGUGGAAGAUGAGAAAGAGTT against Tmem139 | -1.21 (inactive) |
| GGAUGAGGAGAUAAAGUCUTT against Misp | -0.981 (inactive) |
| CCGUCAUCUACACCUAUUUTT against Olfr525 | 0.102 (inactive) |
| GGAGGUAAAGAUCAUGUCATT against Ddr1 | -1.39 (inactive) |
| GAGCAAUAAGCUAGGGUGATT against Olfr1428 | 0.239 (inactive) |
| GGGUGAAGAGAGAUGAAAATT against Krt82 | 1.64 (inactive) |

| Sequence | z-score |
| --- | --- |
| GGAGAUCACAGCAAUCCGATT against Ccna1 | -1.01 (inactive) |
| GCAGAUAAUCUAGCAAAGATT against Agps | 0.903 (inactive) |
| GGAUGAAGAACUGAAAUCUTT against Unc13b | 0.167 (inactive) |
| GCUCAAUUGUUCUUCUUUUTT against Olfr806 | -1.13 (inactive) |
| GGAUUGAGUCCUAUGAAGGTT against Stard3nl | -1.09 (inactive) |
| GGCCAAAGUGGUGUGUUUCTT against Mta1 | 2.46 (active) |
| GGCAGUGGAGCUGGACAAATT against Nkx2-5 | 2.45 (active) |
| GGGUGUACCUUAUGUAUUATT against Prpf4 | 1.03 (inactive) |
| GCAAGUAGUUAGCUCAGGGTT against Gabpb1 | -0.752 (inactive) |
| GCAGGUUCACAAUGGAUUATT against Lrrc25 | 0.108 (inactive) |
| GGAAAGCAUGAGUUAAUAATT against Slain2 | 1.38 (inactive) |
| GCCGCUAGCAUGGUCUAUUTT against Apoa5 | 2.51 (active) |
| GGGUUAAGCGCAAGUGUAATT against Degs2 | 0.331 (inactive) |
| GGAAGAACAAAAAACCAUGTT against Sf3b2 | -2.14 (active) |
| GGCUGAAGAGGAUCGGUACTT against Atpif1 | 2.08 (active) |
| GGAAGAUCCUCGAUAGUCATT against Rgs7 | 1.2 (inactive) |
| GGAUCUGGUGACAAACGUATT against Cabyr | 2.04 (active) |
| GGAAAGAUGUGGAAGUAAATT against Erc1 | -0.977 (inactive) |
| CCAUAUCCCUGUGGAAAAGTT against Manf | -0.322 (inactive) |
| GCACCUGGGCCUUUGAAUATT against Hes2 | -0.754 (inactive) |
| GGUAAGAGGAUGGACACAATT against Chst1 | 1.08 (inactive) |
| GGAUACCUACCUGGACAGUTT against Dlgap4 | -1.23 (inactive) |

| Sequence | z-score |
| --- | --- |
| GGAGACUCCUUACGGCAAATT against Bnip1 | 0.227 (inactive) |
| GCAGAUCUUGUGAUUAAUGTT against Ildr1 | 0.882 (inactive) |
| GCACAUAAAAUGCUCACUGTT against Rgr | -0.084 (inactive) |
| GGUCUAAUACUCAAUAGACTT against Tmem200a | 0.0917 (inactive) |
| GGGAAACAGAAGUAUCUAUTT against Ar | -0.708 (inactive) |
| CAAAAAUAUCUACAGAGUCTT against Olfr494 | 0.207 (inactive) |
| GGUUUCCAUAUUUGGAUCCTT against Dhx40 | 0.0331 (inactive) |
| GGGAAUGGAAACGGCCAUGTT against Nmt1 | 2.02 (active) |
| GGUCUUCUUAGCUUUUUUUTT against Plppr1 | -0.713 (inactive) |
| GGUGGAGUCUGAACUUAAUTT against Nfatc4 | -0.0623 (inactive) |
| GGAGAAAAAUCCUACCGACTT against Zmym5 | 0.56 (inactive) |
| GGCCUACAUCAUUCACUCCTT against Olfr64 | -0.384 (inactive) |
| GGUUGUUGCGCAAAUUUAATT against Vmn2r7 | 1.43 (inactive) |
| CCAAUGCCGCCAGAAGUUATT against Siah2 | 0.295 (inactive) |
| GCAAGAAAACCUUAGCUCATT against Trpm2 | -0.518 (inactive) |
| GCCUCCUAGUAUUUACAUGTT against Ube2j2 | 0.8 (inactive) |
| GGCGGCCUUAGUAGAUAUCTT against Acsl4 | 0.677 (inactive) |
| GGUCUUUGAUCUACGAAUGTT against Rhobtb2 | 0.825 (inactive) |
| GGAACUUGGGCAUUCCAGATT against Adck2 | -0.676 (inactive) |
| GGUGAUACCAUCACUUUGATT against Mark2 | 0.173 (inactive) |
